Screening data from PubChem.
ST2 IL33 inh: inhibitors of human ST2 (IL1RL1) binding to IL-33; Q01638; AlphaLISA ST2-Fc/biotin-IL-33 interaction, 1 h; inhibition, % for hits at 17 µM; 2.3% of 78,000 active; AID 1259354; in the data active means inhibition above about 30%
Target sequence (Q01638 whole entry, looked up): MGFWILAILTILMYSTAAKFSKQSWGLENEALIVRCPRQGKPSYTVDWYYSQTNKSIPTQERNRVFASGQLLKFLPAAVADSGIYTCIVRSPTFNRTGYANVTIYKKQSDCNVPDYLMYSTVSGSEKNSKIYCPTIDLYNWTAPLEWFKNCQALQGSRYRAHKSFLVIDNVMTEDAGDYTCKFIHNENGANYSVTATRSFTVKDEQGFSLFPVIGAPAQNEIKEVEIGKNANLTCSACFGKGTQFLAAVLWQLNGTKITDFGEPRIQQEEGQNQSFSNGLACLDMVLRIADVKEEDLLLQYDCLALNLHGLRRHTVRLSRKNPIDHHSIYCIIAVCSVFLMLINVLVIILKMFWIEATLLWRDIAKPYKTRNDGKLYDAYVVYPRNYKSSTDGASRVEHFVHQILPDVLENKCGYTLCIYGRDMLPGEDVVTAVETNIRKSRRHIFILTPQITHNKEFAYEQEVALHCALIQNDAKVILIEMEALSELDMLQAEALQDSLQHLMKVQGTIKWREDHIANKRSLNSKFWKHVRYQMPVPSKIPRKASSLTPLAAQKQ
Numbers stand for hits; n = inactive. The sample as a whole holds a higher share of hits than the screen did.

SMILES	ST2 IL33 inh
CC(=O)N[C@H]1CC[C@]2(C)CC[C@@H]([C@H](C)C(=O)NCCN3CCCC3)[C@H](O)[C@H]2[C@@H]1C	n
CCOc1ccc(-c2cccc3cnccc23)cc1CNC	n
Cc1cc(N(C)C)nc(Nc2ccc(NC(=O)c3ccccc3Br)cc2)n1	n
O=C1OC(c2ccc(Cl)cc2Cl)=N/C1=C\c1ccccc1	n
O=c1c(-c2ccccc2CN2CCOCC2)ccc2n1C[C@H]1C[C@@H]2CN(S(=O)(=O)c2cccs2)C1	n
Cc1cc(C)c(NC(=O)CN2C(=O)CCc3cc(S(=O)(=O)N4CCCC4)ccc32)c(C)c1	n
Cc1ccccc1-n1ncc2c1CC(C)(C)CC2NC(=O)c1ccc(C#CC(C)(C)O)o1 (stereo unspecified)	n
COc1ccc(CC(=O)NCC2CCCN(Cc3cc(OC)cc(OC)c3)C2)cc1 (stereo unspecified)	n
N#Cc1cc2c(=O)n3ccccc3nc2n(Cc2ccccc2)c1=N	n
CCOC(=O)c1ccc2c(c1)NC(=O)CS2	n
O=C1OC(c2ccccc2)OC(=O)C1=Cc1ccc(-c2cc(C(=O)O)ccc2Cl)o1 (stereo unspecified)	n
Cc1cc(C)c2ccc(CO)nc2c1O	n
Cc1ccccc1OCc1nnc(SCC(=O)NCCc2ccccc2)n1C	n
O=C(NC1CCCCC1)N[C@H]1CO[C@H]2[C@@H]1OC[C@@H]2n1nnnc1Oc1ccc(-n2ccnc2)cc1	n
COc1ccccc1/C=C/C1=NC(=C\c2ccc([N+](=O)[O-])cc2)/C(=O)O1	n
CNC(=O)c1cccnc1N1CCC(N2CCCC(C(=O)N3CCCC3)C2)CC1 (stereo unspecified)	33%
O=C(N[C@H]1CCN2C(=O)c3cc(-c4cccc(C(F)(F)F)c4)ccc3NC(=O)[C@@H]2C1)c1cnccn1	n
Cc1ccsc1C(=O)C1CCCN(Cc2c(C)n(C)n(-c3ccccc3)c2=O)C1 (stereo unspecified)	n
Cc1ccc(SCCC(=O)NC23CC4CC(CC(C4)C2)C3)cc1	n
CC1=C(C(=O)NCCc2ccccc2)C2(CCN(S(=O)(=O)c3cccs3)CC2)OC1=O	n
Cc1ccc(-c2noc([C@@H]3Cc4nc[nH]c4CN3C(=O)c3ccc(F)cc3)n2)cc1	n
O=C(N[C@H]1CCN2C(=O)N(c3cccc(C(F)(F)F)c3)C(=O)[C@@H]2C1)c1ccncc1	56%
CN1CCC(N(Cc2ccncc2)C(=O)NCc2cccc(F)c2)CC1	n
Cc1ccc(S(=O)(=O)c2ccc(-c3ccc([N+](=O)[O-])cc3)cc2)cc1	31.0%
COc1cc(CCCO)cc(-c2cc(CCCO)cc(OC)c2O)c1O	n
SMILES	ST2 IL33 inh
O=C(Cn1c2ccccc2c(=O)c2ccccc21)Nc1ccccc1C(F)(F)F	39.0%
CC(=O)Nc1ccc(S(=O)(=O)NCCSCc2ccc(Cl)c(Cl)c2)cc1	n
O=C(c1cccc2ccccc12)C1CCCN(C(=O)c2ccc[n+]([O-])c2)C1 (stereo unspecified)	n
Cc1cccc(N2CCN(Cc3nc4ccccc4n3C)CC2)c1	n
Cc1cc([N+](=O)[O-])nn1CCCC(=O)NCc1ccco1	n
CC1(C)C(c2ccccc2)=NC(c2ccccc2F)N1O (stereo unspecified)	n
Cc1c(Cl)cccc1N=Cc1nc(-c2ccc(Cl)cc2)oc1O	33.0%
COc1ccc(Cl)cc1NC(=O)CSc1nc2ccccc2s1	n
O=C(c1cc(CN2CCCC(O)C2)on1)N1CCc2ccccc2C1 (stereo unspecified)	n
CC1(C2CCC(=O)O2)CC(=O)c2c(O)cc(CO)cc2O1 (stereo unspecified)	30%
N#CSC(C#N)Cc1cccc(Cl)c1 (stereo unspecified)	34%
CCc1ccc(-c2cn3c(C(=O)N4[C@@H]5CC[C@H]4CNC(=O)C5)csc3n2)cc1	36%
COC(=O)c1cccc(NC(=S)N[C@H]2CO[C@H]3[C@@H]2OC[C@@H]3n2nnnc2-c2ccc3c(c2)OCO3)c1	n
O=C(O)c1ccc(CN2C[C@@H]3OCC(=O)N(Cc4ccccc4)[C@@H]3C2)cc1	n
Cc1cc(Cl)ccc1OCC(=O)Nc1cccc(-c2nc3ncccc3o2)c1	n
COc1ccc(C2C(C#N)=C(N)OC3=C2C(=O)CCC3)cc1OC (stereo unspecified)	n
COc1cccc(C2C3=C(CC(C)(C)CC3=O)Nc3nc(SCc4ccccc4)nn32)c1 (stereo unspecified)	n
COc1ccc2oc(=Nc3ccc(C(C)=O)cc3)c(C(N)=O)cc2c1	40%
CC(=O)c1ccc(N2C(=O)c3c(C)nc4ccccc4c3C2=O)cc1	n
O=C(NCCc1nc(-c2ccccn2)no1)c1ccc2ncsc2c1	n
O=C(Nc1ccc(O)c(-c2nc3ccccc3o2)c1)c1cccc(Cl)c1Cl	n
Cc1ccccc1N1CCN(Cc2ccc(Br)s2)CC1	n
Cc1cc(Cl)ccc1OC(C)C(=O)NCc1cccnc1-n1ccnc1 (stereo unspecified)	n
CCN(CC)c1ccc(NC(=O)c2cnccn2)cc1	56.0%
COc1ccc(-c2nc(C(N)=O)c3c(n2)n(-c2ccc(C)c(C)c2)c(=O)n3Cc2ccccc2)cc1	n
SMILES	ST2 IL33 inh
Cn1c(=O)c2c(nc(NCCCO)n2Cc2cccc3ccccc23)n(C)c1=O	n
O=C(Nc1cccc([N+](=O)[O-])c1)c1cc(I)ccc1Cl	n
c1cc(-c2ccncc2)c2cccnc2c1	n
CC12CC(c3cc(Cl)ccc3O1)C(C(=O)c1ccccc1)C(=O)N2 (stereo unspecified)	n
CCn1cc(C(=O)NC2CCCC2)c(=O)c2cc(S(=O)(=O)N3CCCCCC3)ccc21	n
COCCNC(=O)c1ccc([N+](=O)[O-])cc1	n
Cc1ccc(N2NC(=O)/C(=C/c3ccc(Cl)c([N+](=O)[O-])c3)C2=O)cc1C	n
CC(=O)Nc1ccc2cccccc1-2	56.0%
COC(=O)c1cccc(NC(=S)N[C@H]2CO[C@H]3[C@@H]2OC[C@H]3OCc2ccccc2)c1	n
Cc1ccc(-c2cc(=O)c(=O)[nH][nH]2)cc1	n
O=S(=O)(Cc1noc([C@@H]2C[C@@H](O)CN2Cc2ccc(-c3ccccn3)cc2)n1)c1ccc(F)cc1	n
COc1ccc(-c2csc(/C(C#N)=C/c3ccc(Cl)cc3)n2)cc1	34.0%
Clc1ccccc1-n1ncnc1-c1ccc(Br)cc1	n
CC(C)n1cnc2cc(NCc3nc4ccccc4n3C)ccc21	n
O=C1Nc2ccccc2N(O)N1c1ccc(Cl)c(Cl)c1	n
OCCN=c1scc(-c2ccc(Br)cc2)n1-c1ccccc1	39%
Cc1nn(-c2ccccn2)c2c1C(=O)/C(=C\Nc1ccccc1Cl)CC2	31.0%
CCOC(=O)C1CCCN(C(=O)c2cn(CC(C)C)c(=O)c3cc(OC)c(OC)cc23)C1 (stereo unspecified)	n
CCCc1nc(C)cc(-c2cc(N)nc3[nH]ccc23)n1	n
COc1ccc(-c2noc([C@@H]3C[C@@H](O)CN3Cc3ccc(Cl)cc3)n2)cc1	n
O=C(Nc1cccc(OCc2cc(=O)n3cc(Cl)ccc3n2)c1)C1CCCCC1	n
O=[N+]([O-])c1ccccc1CN1CCN(CCO)CC1	n
CCCCC1(C)OC(=O)C(=Cc2ccc(Br)o2)C(=O)O1 (stereo unspecified)	73.0%
CCN(C)c1ccc(C=Nc2c(C)n(C)n(-c3ccccc3)c2=O)cc1	n
CCCOc1ccc2oc(=O)c3c(c2c1)CCCN3C(=O)CN1CCCC(C(=O)OCC)C1 (stereo unspecified)	n
SMILES	ST2 IL33 inh
C=CCC1c2cccc(C(=O)O)c2C(=O)N1c1cccc(OC)c1 (stereo unspecified)	n
O=C1OC(Nc2ccc(Cl)cc2Cl)c2ccccc21 (stereo unspecified)	n
Cc1ccc(-n2c(SCC(=O)N3CCCC3)nc3c(c2=O)SCC3)cc1	n
c1ccc2[nH]c(CC3CCCN(Cc4cc5n(n4)CCNC5)C3)nc2c1 (stereo unspecified)	n
NC(=O)CSc1nc2c(c(=O)n1-c1ccc(Cl)cc1)SCC2	n
COc1ccc(OC)c(Nc2nc(-c3sc(N)nc3C)cs2)c1	36%
